# In ChEMBL document CHEMBL3988442, “University of Dundee, Small-Polar-MMV Screening Library” (2021):
# Hit rate of the full screen: of about 48,000 compounds, about 13,000 (27%) showed an effect of 50% or more. This is one part of the list.
# Test system: Wolbachia pipientis
# Test: Anti-Wolbachia Cell-Based Screen
# Type: functional
# Parameters: scale not given: in the data most compounds retested in dose-response had high values
# Details: 5 µM
row,SMILES,Percent Effect [%]
1,CCOc1ccc(CCCC(=O)N2CC[C@H](NC(C)=O)C2)cc1C,116.5
2,CC(C)(C)NS(=O)(=O)c1ccccc1CNCc1ccccc1,8.138
3,Cc1cnc(CNC(=O)NCc2cccnc2N(C)C)s1,-3.719
4,CCN1C(=O)C[C@@H]2[C@@H]1CCN2S(=O)(=O)c1ccc(OC)cc1,1.644
5,CN1CCc2c(c(COc3cncnc3)nn2CC2CC2)C1.O=C(O)C(F)(F)F,-14.06
6,O=C(COc1cccc(F)c1)N1CCCCC1c1ccn2ccnc2n1 (stereo not drawn),137.7
7,Cc1cc(F)ccc1NC(=O)Cn1cc(C(=O)O)ccc1=O,-9.145
8,Cc1cc(C)n(CC2CCCCN2CC(=O)N(C)Cc2ccco2)n1 (stereo not drawn),-0.03535
9,CN(CC1COc2ccccc2O1)C(=O)NCCCn1ccnc1 (stereo not drawn),-8.094
10,Cc1nc(C)n(C2CCCN(C(=O)c3cnc[nH]3)C2)n1 (stereo not drawn),5.274
11,COC1CCN(C(=O)CCn2ccc(=O)[nH]c2=O)CC1,-8.705
12,O=C(c1cnco1)N1C[C@@H]2CC[C@H](Oc3cccc(F)c3)[C@@H]2C1,-6.458
13,CC(NC(=O)Cc1ccccc1F)(C(N)=O)c1cccc(Cl)c1 (stereo not drawn),85.68
14,CCN1CCC2(CN(C(C)=O)CC23CCN(C(=O)N(C)C)CC3)C1=O (stereo not drawn),-7.709
15,Cc1c(C(=O)N2CCCC(n3cncn3)C2)cnn1C (stereo not drawn),111.3
16,COc1cnc(C2(O)CCN(C(=O)c3cccnc3)CC2)c(OC)n1,2.765
17,CC(C)(C)c1cnc(CN2CCCS2(=O)=O)o1,-7.665
18,O=S(=O)(C1CC1)N1CCOC2(CCCN(c3ccccc3)C2)C1 (stereo not drawn),-6.387
19,NC(=O)c1ccc(S(=O)(=O)NCCc2ccccn2)cc1,-9.373
20,COCCNC(=O)c1nc2c(s1)CCCN2c1ccc(C)nn1,1.037
21,Cc1nccn1CC1CCCN1S(=O)(=O)Cc1ccccc1F (stereo not drawn),-7.214
22,Cc1cc(C)nc(N2CCN(Cc3nccn3C)CC2)n1.O=CO,104.1
23,CC(=O)N1CCN(Cc2coc(-c3cccc(F)c3)n2)CC1,97.72
24,CCc1nccn1C1CCCN(C(=O)c2ccc(-n3ccnc3)cc2)C1 (stereo not drawn),94.46

row,SMILES,Percent Effect [%]
1,CC(C)(C)Oc1ccc(NCC(=O)NCc2ccco2)cc1,90.6
2,CC(C)CCn1cc(C(=O)NC2CCS(=O)(=O)C2)c2ccccc2c1=O (stereo not drawn),143.5
3,CC(=O)N1CC[C@@H]2CN(Cc3ccncc3)S(=O)(=O)[C@@H]2CC1.O=C(O)C(F)(F)F,-10.18
4,COc1cccc(C(=O)N2CCCC(C(=O)CCc3ccccc3)C2)c1 (stereo not drawn),-1.62
5,CC(C)(C)OC(=O)NCC1CCCCN1Cc1cccnc1 (stereo not drawn),4.728
6,CC(Cc1ccco1)NC(=O)C1=NN(c2ccccc2)C(=O)CC1 (stereo not drawn),-5.577
7,CCN(C(=O)c1nc2c(s1)CCCN2Cc1ccccc1)C(C)C,-4.382
8,COc1ncccc1NC(=O)c1cccc(C)n1,-5.429
9,Cc1nc(C2CCN(C[C@H](C)CO)CC2)cc(N2CCOCC2)n1,2.667
10,CN(Cc1ccsc1)C(=O)c1ccc(C2CCCO2)s1 (stereo not drawn),-3.526
11,Oc1nnc(-c2ccccc2)c2sc(N3CCCCC3)nc12,-2.363
12,COCC(=O)N1CCC2(CCN(Cc3ccccn3)CC2)CC1,-21.07
13,CN1C[C@@H](F)[C@@H](OCc2nc3ccccc3n2C)C1,6.816
14,CC(C)C1CN(S(=O)(=O)c2cccc(C#N)c2)CCS1 (stereo not drawn),-18.57
15,CCCS(=O)(=O)N1CCN(c2ccnc(N3CCCCC3)n2)CC1,-4.762
16,CCc1nccc(CN2CCCC(c3nn(C)c(=O)n3CC)C2)n1 (stereo not drawn),16.29
17,CC(C)c1cc(CNC(=O)Nc2cc(F)cc(N3CCCC3)c2)on1,-22.89
18,CCN(CC)S(=O)(=O)c1ccc2c(c1)N(Cc1cccnc1)C(=O)CS2,103.1
19,O=C(CO)N1CCC(c2ccnc(Nc3cc(C(F)(F)F)ccn3)n2)C1 (stereo not drawn),149.1
20,Cc1ncc2c(n1)CCN(Cc1ncc(C(C)(C)C)o1)C2,1.311
21,CCn1ccnc1CN(C)C1CCCN(CCCc2ccccc2)C1 (stereo not drawn),28.9
22,Cc1cccc(NC2CCN(C(=O)Nc3cccc4[nH]ccc34)CC2)n1,-4.499
23,N#Cc1ncn(CCC(=O)Nc2c(Cl)cccc2Cl)n1,-3.932
24,Cc1nnc2n1CCN(C(=O)c1cn(-c3ccccc3Cl)nn1)C2,-0.6863
